Results: paper PMC7862700, “An all-to-all approach to the identification of sequence-specific readers for epigenetic DNA modifications on cytosine”

What was measured:
Experiment in all cases: DAPPL (digital affinity profiling via proximity ligation, sequencing); 10 mM Tris-HCl pH 7.5, 50 mM NaCl, 1 mM DTT, 4% glycerol, room temperature, 30 min; GST-TFs on glutathione beads, 16-mer random dsDNA library, 0.1% formaldehyde crosslink after washing; high values mean tight binding
Settings in all cases: protein: recombinant; tags: N-terminal GST; dsDNA, one strand shown
FLI1 = molecular target: T1, FLI1 (Homo sapiens, UniProt Q01543 1-452)
T1 sequence: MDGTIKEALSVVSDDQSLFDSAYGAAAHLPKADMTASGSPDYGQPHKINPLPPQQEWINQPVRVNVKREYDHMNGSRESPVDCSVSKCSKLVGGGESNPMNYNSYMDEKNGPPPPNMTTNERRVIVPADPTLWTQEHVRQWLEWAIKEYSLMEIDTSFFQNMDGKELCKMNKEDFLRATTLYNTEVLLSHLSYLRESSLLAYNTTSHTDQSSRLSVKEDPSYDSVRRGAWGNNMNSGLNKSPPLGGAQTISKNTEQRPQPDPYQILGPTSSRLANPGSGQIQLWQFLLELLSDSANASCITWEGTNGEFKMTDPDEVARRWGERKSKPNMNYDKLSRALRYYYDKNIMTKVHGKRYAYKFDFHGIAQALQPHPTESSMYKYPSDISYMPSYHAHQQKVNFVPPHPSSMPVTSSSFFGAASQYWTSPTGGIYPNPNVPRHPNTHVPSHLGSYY
Outline: (§1)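 GST fusions of human transcription factors were expressed in yeast and captured with glutathione beads. Once given DNA barcodes and pooled alongside a tag-only sample, they were incubated for 30 min at room temperature with 200 nmole of a random double-stranded 16-mer DNA library in Tris/NaCl/DTT/glycerol buffer, then washed, crosslinked (0.1% formaldehyde), proximity-ligated, PCR-amplified and sequenced on an Illumina NextSeq500. The binding signal of each hexamer is its read frequency for a factor divided by its frequency for the tag-only sample.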

ELK1 = molecular target: T2, ELK1 (Homo sapiens, UniProt P19419 1-428)
T2 sequence: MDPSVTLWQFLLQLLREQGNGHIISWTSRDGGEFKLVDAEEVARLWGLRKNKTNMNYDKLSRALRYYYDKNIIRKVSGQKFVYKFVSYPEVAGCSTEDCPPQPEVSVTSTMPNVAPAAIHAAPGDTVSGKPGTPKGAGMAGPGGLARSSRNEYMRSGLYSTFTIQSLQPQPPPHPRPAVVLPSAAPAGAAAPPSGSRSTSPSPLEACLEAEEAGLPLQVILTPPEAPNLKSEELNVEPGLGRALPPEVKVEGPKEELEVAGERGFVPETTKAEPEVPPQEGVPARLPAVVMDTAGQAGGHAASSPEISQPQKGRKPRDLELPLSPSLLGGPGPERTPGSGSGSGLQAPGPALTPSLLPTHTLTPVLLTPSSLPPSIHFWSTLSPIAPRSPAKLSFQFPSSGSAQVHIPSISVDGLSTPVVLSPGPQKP
Outline: as §1

GABPA = molecular target: T3, GABPA (Homo sapiens, UniProt Q06546 1-454)
T3 sequence: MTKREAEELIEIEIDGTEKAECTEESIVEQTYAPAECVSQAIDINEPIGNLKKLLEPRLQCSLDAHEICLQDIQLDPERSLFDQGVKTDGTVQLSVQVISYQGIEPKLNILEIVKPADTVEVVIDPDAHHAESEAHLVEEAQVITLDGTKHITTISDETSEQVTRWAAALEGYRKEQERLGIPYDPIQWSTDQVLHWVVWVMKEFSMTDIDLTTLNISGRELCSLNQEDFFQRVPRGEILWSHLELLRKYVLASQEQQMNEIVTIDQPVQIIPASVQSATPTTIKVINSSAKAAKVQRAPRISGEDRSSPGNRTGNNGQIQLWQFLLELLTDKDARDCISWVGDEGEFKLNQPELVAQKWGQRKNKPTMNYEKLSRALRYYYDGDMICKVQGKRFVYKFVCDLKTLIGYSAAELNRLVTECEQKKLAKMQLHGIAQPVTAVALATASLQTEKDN
Outline: as §1

ERG = molecular target: T4, ERG (Homo sapiens, UniProt P11308 1-479)
T4 sequence: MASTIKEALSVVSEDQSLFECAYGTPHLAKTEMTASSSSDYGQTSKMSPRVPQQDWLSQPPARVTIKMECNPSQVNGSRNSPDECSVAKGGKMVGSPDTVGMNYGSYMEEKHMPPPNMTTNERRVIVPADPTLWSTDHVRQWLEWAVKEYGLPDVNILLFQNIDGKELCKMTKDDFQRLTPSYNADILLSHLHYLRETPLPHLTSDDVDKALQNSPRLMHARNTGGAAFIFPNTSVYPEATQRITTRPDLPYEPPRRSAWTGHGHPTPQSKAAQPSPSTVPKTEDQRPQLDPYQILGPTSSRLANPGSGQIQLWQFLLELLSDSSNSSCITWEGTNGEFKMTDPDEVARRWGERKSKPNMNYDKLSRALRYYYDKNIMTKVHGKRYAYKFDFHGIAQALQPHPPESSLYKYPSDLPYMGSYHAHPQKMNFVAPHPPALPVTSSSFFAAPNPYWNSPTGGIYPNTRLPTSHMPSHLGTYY
Outline: as §1

ELF1 = ELF1 (Homo sapiens, UniProt P32519 1-619)
Outline: as §1

EHF = molecular target: T5, EHF (Homo sapiens, UniProt Q9NZC4 1-300)
T5 sequence: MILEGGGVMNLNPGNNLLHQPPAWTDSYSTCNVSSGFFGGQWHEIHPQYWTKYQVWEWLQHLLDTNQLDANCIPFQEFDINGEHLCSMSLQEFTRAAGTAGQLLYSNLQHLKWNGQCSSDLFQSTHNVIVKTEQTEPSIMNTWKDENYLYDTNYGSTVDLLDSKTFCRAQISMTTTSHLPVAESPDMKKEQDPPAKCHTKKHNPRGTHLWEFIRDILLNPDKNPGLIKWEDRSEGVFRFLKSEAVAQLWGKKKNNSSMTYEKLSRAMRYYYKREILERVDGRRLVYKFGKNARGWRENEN
Outline: as §1

SPI1 = SPI1 (Homo sapiens, UniProt P17947 1-270)
Outline: as §1

SPIB = SPIB (Homo sapiens, UniProt Q01892 1-262)
Outline: as §1

ELK3 = molecular target: T6, ELK3 (Homo sapiens, UniProt P41970 1-407)
T6 sequence: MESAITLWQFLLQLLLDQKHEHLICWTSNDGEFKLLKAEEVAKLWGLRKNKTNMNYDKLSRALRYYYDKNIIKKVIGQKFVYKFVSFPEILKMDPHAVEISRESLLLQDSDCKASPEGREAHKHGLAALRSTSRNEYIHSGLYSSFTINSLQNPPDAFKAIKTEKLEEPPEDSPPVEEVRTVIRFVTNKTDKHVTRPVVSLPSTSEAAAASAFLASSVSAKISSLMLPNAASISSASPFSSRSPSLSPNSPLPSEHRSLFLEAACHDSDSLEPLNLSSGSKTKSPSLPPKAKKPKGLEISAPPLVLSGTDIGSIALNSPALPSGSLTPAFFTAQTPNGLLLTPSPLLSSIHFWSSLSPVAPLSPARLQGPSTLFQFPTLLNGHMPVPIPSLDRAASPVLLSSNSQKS
Outline: as §1

ELF1, sequence (P32519 whole entry): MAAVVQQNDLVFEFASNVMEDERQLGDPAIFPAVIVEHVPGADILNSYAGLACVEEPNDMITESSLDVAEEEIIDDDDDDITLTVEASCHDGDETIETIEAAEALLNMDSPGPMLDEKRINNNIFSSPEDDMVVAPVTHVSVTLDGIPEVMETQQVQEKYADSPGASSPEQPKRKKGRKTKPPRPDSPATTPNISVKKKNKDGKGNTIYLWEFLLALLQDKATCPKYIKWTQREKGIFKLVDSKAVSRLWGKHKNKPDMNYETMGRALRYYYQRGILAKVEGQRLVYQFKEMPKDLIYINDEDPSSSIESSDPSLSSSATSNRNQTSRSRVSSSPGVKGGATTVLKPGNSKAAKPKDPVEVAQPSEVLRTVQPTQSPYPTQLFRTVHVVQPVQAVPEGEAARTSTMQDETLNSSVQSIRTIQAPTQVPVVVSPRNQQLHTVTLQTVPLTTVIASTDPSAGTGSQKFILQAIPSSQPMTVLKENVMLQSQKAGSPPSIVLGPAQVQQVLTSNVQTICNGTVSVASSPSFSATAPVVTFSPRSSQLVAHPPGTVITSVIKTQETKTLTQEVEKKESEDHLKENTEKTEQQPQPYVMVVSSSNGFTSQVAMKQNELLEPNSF
SPIB, sequence (Q01892 whole entry): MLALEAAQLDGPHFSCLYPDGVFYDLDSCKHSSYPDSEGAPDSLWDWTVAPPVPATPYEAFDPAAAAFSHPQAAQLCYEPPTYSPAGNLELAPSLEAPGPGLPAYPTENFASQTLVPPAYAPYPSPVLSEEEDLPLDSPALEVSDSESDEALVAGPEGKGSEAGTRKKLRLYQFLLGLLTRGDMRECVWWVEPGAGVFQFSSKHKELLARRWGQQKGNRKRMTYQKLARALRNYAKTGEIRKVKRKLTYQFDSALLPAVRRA

For TTATTT, the binding signal (FLI1) was 1.4 fold enrichment (6-mer frequency, TF over GST control), the binding signal (ELK1) was 1.42 fold enrichment (6-mer frequency, TF over GST control) and the binding signal (GABPA) was 1.33 fold enrichment (6-mer frequency, TF over GST control). The binding signal (ERG) was 1.44 fold enrichment (6-mer frequency, TF over GST control), the binding signal (ELF1) was 1.3 fold enrichment (6-mer frequency, TF over GST control) and the binding signal (EHF) was 1.35 fold enrichment (6-mer frequency, TF over GST control). For the same sequence, the binding signal (SPI1) was 1.44 fold enrichment (6-mer frequency, TF over GST control), the binding signal (SPIB) was 1.37 fold enrichment (6-mer frequency, TF over GST control) and the binding signal (ELK3) was 1.33 fold enrichment (6-mer frequency, TF over GST control).
